Source: PubChem BioAssay AID743446 (Broad Institute, 2014)
Measured potencies and affinities stand elsewhere. Calls of active or inactive are those of the source. How the calls were made is not given here.

Experiment: viability loss in HEK293 cells – cell-based, plate reader, cherry-picked samples, cytotoxicity control, dose response (AID 743446)
Conditions: stronger effect = lower value; at 26 µM unless noted

| Structure (SMILES) | max activity |
| --- | --- |
| C[C@H](CO)N1C[C@H](C)[C@H](CN(C)C(=O)Nc2ccc(F)cc2)OCCCC[C@H](C)Oc2ccc(NC(=O)C3CCCCC3)cc2C1=O | -10.8% [at 6 µM] (inactive) |
| Cc1ccc2nc(-c3ccc(Br)cc3)cn2c1 | 0% [setting not given] (inactive) |
| Cc1noc(C)c1S(=O)(=O)Nc1ccc2c(c1)C(=O)N([C@H](C)CO)C[C@H](C)[C@H](CN(C)C(=O)Nc1ccc(F)cc1)OCCCC[C@@H](C)O2 | 16.1% [at 0.1 µM] (inactive) |
| Cc1ccc(-c2cnn3c(N4CCOCC4)cc(C)nc23)cc1 | 35.7% [at 0.38 µM] (inactive) |
| CC(C)c1ccc2c(c1)C(N1CCNCC1)Cc1ccc(F)cc1S2 (stereo not drawn) | -119% (inactive) |
| Cc1ccc(NC(=O)c2sc3ccccc3c2Cl)nc1 | 24.8% [at 12 µM] (inactive) |
| O=C(NCCc1ccccc1)c1ccc2c(c1)OCO2 | 21.8% [at 12 µM] (inactive) |
| Cc1c(NC(=O)c2cccc(NC(=O)COc3ccccc3C#N)c2)c(=O)n(-c2ccccc2)n1C | -14.7% [at 3 µM] (inactive) |
| CCC(=O)Nc1cc2nn(-c3ccc(OC)cc3)nc2cc1C | 0% [setting not given] (inactive) |
| CCCC(=O)N1CCCC(c2cc(C(=O)Nc3ccccc3)no2)C1 (stereo not drawn) | -23.2% [at 0.05 µM] (inactive) |
| O=C(Nc1cccc(-c2ccc(N3CCCCC3)nn2)c1)C(F)(F)F | -33.5% [at 3 µM] (inactive) |
| COc1cccc(-c2ccc(C3[C@@H]4CN(C(=O)C5CC5)C[C@H]3N4)cc2)c1 (stereo partly drawn) | 15.1% [at 3 µM] (inactive) |
| Cc1ccc(S(=O)(=O)N2[C@@H](CO)CO[C@H]2CC(=O)OCc2ccccc2)cc1 | 42.9% [at 12 µM] (inactive) |
| CCN(C(=O)COC(=O)C12CC3CC(CC(O)(C3)C1)C2)c1c(N)n(Cc2ccccc2)c(=O)[nH]c1=O | 34% [at 0.1 µM] (inactive) |
| CCCn1c(C)cc(C(=O)CN2C(=O)c3ccccc3S2(=O)=O)c1C | -16% [at 3 µM] (inactive) |
| CCOC(=O)c1sc(NC(=O)Nc2ccccc2F)nc1C | -21.8% [at 0.05 µM] (inactive) |
| Cc1ccc(C(=O)n2nc(-n3cccc3)c3c(C)cc(C)nc32)cc1 | -22.4% [at 6 µM] (inactive) |

| Structure (SMILES) | max activity |
| --- | --- |
| O=C(C[C@H]1C=C[C@@H](NC(=O)C2CCC2)[C@H](CO)O1)NCCCN1CCOCC1 | -15.9% [at 1.6 µM] (inactive) |
| O=C(CN1C(=O)c2ccccc2S1(=O)=O)c1ccccc1Cl | 32.4% (inactive) |
| CN(C)c1ccc(C(=O)Nc2nc3c(s2)CCCC3)cc1 | -30% (inactive) |
| C[C@H](CO)N1C[C@H](C)[C@H](CN(C)C(=O)Nc2ccc(C(F)(F)F)cc2)OCCCC[C@H](C)Oc2ccc(NC(=O)NC3CCCCC3)cc2C1=O | 66% (inactive) |
| CC(=O)N1CCc2cc(S(=O)(=O)C(C)CC(=O)NCc3ccco3)ccc21 (stereo not drawn) | -15.3% [at 6 µM] (inactive) |
| COc1ccc(-c2cc(C)nc3c(-c4ccccc4)cnn23)cc1 | -10.2% (inactive) |
| COc1ccc(NC(=O)N(C)C[C@@H]2OCCCC[C@H](C)Oc3ccc(NC(=O)NC4CCCCC4)cc3C(=O)N([C@H](C)CO)C[C@@H]2C)cc1 | 7.92% [at 0.195 µM] (inactive) |
| Cc1ccc(S(=O)(=O)N(C)C[C@H]2Oc3c(cccc3N(C)C)C(=O)N([C@@H](C)CO)C[C@@H]2C)cc1 | 10.6% [at 6 µM] (inactive) |
| Cc1ccoc1C(=O)Nc1ccc2ccccc2c1 | -16.8% [at 0.1 µM] (inactive) |
| Cc1csc(NC(=O)c2cnc3ccccc3n2)n1 | 87.3% (inactive) |
| CC(C)(C)NC(=O)c1cccc(NC(=O)c2ccc3c(c2)C(=O)N(C(C)(C)C)C3=O)c1 | 27.3% [at 0.195 µM] (inactive) |
| CCn1c2ccccc2c2cc(CNCc3ccc(OC)cc3OC)ccc21 | -98.9% (inactive) |
| COCC#Cc1ccc2c(c1)O[C@H](CN(C)S(=O)(=O)c1cccc(F)c1)[C@@H](C)CN([C@H](C)CO)S2(=O)=O | 14.5% [at 0.195 µM] (inactive) |
| O=C(Nc1ccc2c(c1)OCCO2)c1ccc(Cl)cc1Cl | -20.3% [at 3 µM] (inactive) |
| COc1ccc(CCNC(=O)C2CCN(S(=O)(=O)c3ccc(Cl)cc3)CC2)cc1OC | -15% [at 0.05 µM] (inactive) |
| Cc1ccc(-n2nnc(-c3nccn3C)n2)cc1 | -39% (inactive) |
